Screens: PubChem BioAssay, National Center for Advancing Translational Sciences (NCATS)
An excerpt weighted towards active compounds, which were near 7.5% of everything screened.
B2AR arrestin: agonists driving beta-arrestin recruitment to human beta2-adrenergic receptor. 330,000 tested, 0.02% active. beta-arrestin recruitment to beta2AR, cell-based reporter. Potency, µM (top dose mostly 46.1 µM), without a hit: at the highest dose activation, hits mostly activators. P07550;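 note: potency is the fitted concentration of half-maximal effect; 0% = DMSO controls and full agonism = EC100 isoproterenol or metaproterenol; nearly all actives have a fitted effect of over 65% in size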
RORgamma inh: ROR gamma (mouse) transcription inhibition | P51450 | AID 2551 | Potency, µM (doses to about 53.6 µM), inactives show top-dose activity change, negative = inhibition, most hits filed as inhibitors | Drosophila S2 Gal4-RORgamma UAS-luciferase reporter, 20 h | 310,000 tested, 5.4% active; note: potency is the fitted concentration of half-maximal effect; nearly all actives have a fitted effect of over 60% in size
Target sequence (P51450 whole entry, looked up, the tested form may be a part): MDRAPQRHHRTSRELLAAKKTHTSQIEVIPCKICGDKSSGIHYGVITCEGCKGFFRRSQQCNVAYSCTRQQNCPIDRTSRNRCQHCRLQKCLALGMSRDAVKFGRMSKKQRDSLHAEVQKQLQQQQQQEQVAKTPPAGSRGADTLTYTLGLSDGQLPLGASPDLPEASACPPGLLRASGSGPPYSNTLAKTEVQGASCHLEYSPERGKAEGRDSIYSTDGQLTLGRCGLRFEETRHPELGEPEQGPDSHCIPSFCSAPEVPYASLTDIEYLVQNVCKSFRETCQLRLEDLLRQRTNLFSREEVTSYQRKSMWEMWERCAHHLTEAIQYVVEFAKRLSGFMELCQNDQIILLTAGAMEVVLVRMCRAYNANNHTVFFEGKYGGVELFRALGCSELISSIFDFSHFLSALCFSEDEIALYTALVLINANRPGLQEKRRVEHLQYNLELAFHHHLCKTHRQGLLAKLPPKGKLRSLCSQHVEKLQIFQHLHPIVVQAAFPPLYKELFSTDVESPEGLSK
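A Gal4/UAS one-hybrid system in insect cells: metallothionein-promoter Gal4–ROR gamma fusion plus Photinus luciferase reporter. Copper sulfate 700 uM final, 20 hr ambient incubation, luminescent detection after 10 min with reagent.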
ELG1 DNA repair: inhibitors of ELG1-dependent DNA repair in HEK293T cells | HEK293T ELG1-luciferase reporter, luminescence, 16 h; DNA damage induced by 5-fluorouridine | Potency, µM (titrated, usually from 46.1 µM), for inactives: at the highest dose activity change, negative = inhibition, actives largely listed as inhibitors | 330,000 tested, 2.3% active; note: potency is the fitted concentration of half-maximal effect; nearly all actives have a fitted effect of over 55% in size
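DMSO vehicle served as the neutral condition. Each well held 2,000 cells given 5-fluorouridine plus compound; after 16 hr at 37 °C/5% CO2, ONE-Glo was added and luciferase measured 30 min later.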
TSHR antag: human thyrotropin receptor antagonism. AID 504810. TSHR-expressing cells, TSH-stimulated cAMP HTRF, 2 h; stronger effect = lower value. activity change, negative = inhibition, % at 11.5 µM. 330,000 tested, 0.2% active. P16473;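 active = activity change below a set negative limit, meaning inhibition stronger than a set level, cut at about -70% in these data; inconclusive = activity change between two set negative limits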
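TSHR-expressing cells, 200/well, pre-treated with compound, then stimulated with EC80 TSH (4nM final) for 2 hours at 37 deg C. cAMP measured by competitive HTRF: anti-cAMP cryptate antibody in lysis buffer plus cAMP-d2, read after 30 minutes at room temperature.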
VP16 counter: Gal4-VP16 reporter inhibition counter-screen; AID 2546; 310,000 tested, 3.5% active; Drosophila S2 Gal4-VP16 UAS-luciferase, luminescence, 20 h; Potency, µM (highest dose often 53.6 µM), for inactives: top-dose activity, negative = inhibition, usual class: inhibitors;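 note: Gal4-VP16 expression switched on by copper sulfate through the metallothionein promoter; potency is the fitted concentration of half-maximal effect; nearly all actives have a fitted effect of over 50% in size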
* marks the source's active call; other numbers are inactive results; ? = inconclusive; . = no result shown; [ ] = remark or other dose. Unless noted, calls come from the whole dose curve; as a rule, active = well fitted curve in the direction sought with a large enough effect; inconclusive = small, poorly fitted or top-dose-only effect, or another doubt; inactive = no such curve, though single readings can be large; an effect the other way counts as inactive or inconclusive. Unless noted, % is set by controls: 0 for no effect and ±100 for the full control effect.

SMILES	B2AR arrestin	RORgamma inh	ELG1 DNA repair	TSHR antag	VP16 counter
CCOC(=O)/C(=C\c1ccccc1)C(=O)c1cc(C(C)=O)c(Nc2ccccc2)s1	0%	7.1µM*	?	-27	?
Cc1ccc(CNC(=O)[C@@H](NC(=O)C2CCN(C(=O)[C@@H](N)CC(C)C)CC2)C(C)C)cc1	-1%	-5%	19%	8	5%
Fc1cccc(NC(=S)NNc2ccccc2)c1	0%	1.3µM*	-21%	1	2.2µM*
Cc1ccc(NC(=S)NC(=O)C2CC2)cc1Cl	?	3.2µM*	?	-4	5µM*
COc1cc2cc3c4cc(OC)c(OC)cc4cc[n+]3c(C)c2cc1OC	.	32%	.	.	-8%
CCN(CC)CCCNc1cc(C)nc2cc(-c3cccs3)nn12	0%	11µM*	16%	-21	?
Cc1ccc(NC(=O)CCSc2nnc(C)s2)cc1	0%	-3%	-3%	0	1%
COc1cc(C(=O)Nc2nnc(C)s2)cc(OC)c1OC	0%	7.1µM*	24%	3	6%
CCc1cccc(NC(=O)C2CCCN(S(=O)(=O)c3cccs3)C2)c1 (centres undefined)	1%	23%	0%	17	4%
O=C(/C=C/c1ccc2c(c1)OCO2)Nc1nncs1	0%	-2%	-2%	9	18%
Cn1cccc1C(=O)N1CCC2(CCCN(c3ccccn3)C2)CC1	.	14%	.	.	6%
Cc1ccc(S(=O)(=O)NC(=O)NCCc2ccccc2)cc1	0%	1%	?	2	-23%
Cc1cc2ncn(/N=C/c3ccc(-c4ccccc4)o3)c2cc1C	0%	11µM*	-5%	16	20µM*
CN1C(=O)C2(c3ccccc31)C1CCCC=C1C(C#N)=C(N)C2(C#N)C#N (centres undefined)	0%	2%	1%	23	-18%
CCOc1ccc(C(=O)NCCc2ccccc2)cc1	0%	8.9µM*	?	-1	8.9µM*
CCn1cc(C(=O)NCc2ccco2)c(=O)c2cc(S(=O)(=O)N3CC(C)CC(C)C3)ccc21 (centres undefined)	0%	14%	2.9µM*	-1	-5%
Cc1ccc(Cn2cnc3c(cnn3C(C)(C)C)c2=O)cc1	0%	-28%	16µM*	-16	?
O=C(OCCOCCN=C1NS(=O)(=O)c2ccccc21)c1ccccc1Br	0%	8%	?	2	9%
Cc1ccc2c(c1)nnn2C1CCN(CC(=O)N(c2ccccc2)c2ccccc2)CC1	0%	1%	16µM*	5	0%
CCNC(=S)NNC(=O)CSc1nc2ccccc2[nH]1	0%	4µM*	4%	9	13µM*
COc1ccc(Nc2nc(N)nc(CSC(=S)N3CCCCC3C)n2)cc1 (centres undefined)	0%	13µM*	-18%	-2	-1%
CCOC(=O)C1CCCN(C(=O)Cn2sc3nc(C)cc(C)c3c2=O)C1 (centres undefined)	0%	?	24%	9	1.8µM*
CCn1c(COc2ccccc2C)nnc1SCC(=O)CC(=O)Nc1ccccc1	-1%	7.1µM*	-11%	-8	?
Cc1cccc(NC(=S)N2CCN(S(=O)(=O)c3cccc(F)c3)CC2)c1	0%	11µM*	-2%	4	1%
O=C(CSc1nc(C(F)(F)F)cc(=O)[nH]1)NCc1ccc2c(c1)OCO2	-3%	.	2%	4	.
SMILES	B2AR arrestin	RORgamma inh	ELG1 DNA repair	TSHR antag	VP16 counter
CC1(C)CC2C1CC[C@]1(C)CCC3C(C(=O)O)CC(=O)O[C@]32C1 (some centres undefined)	.	-4%	.	.	2%
COc1ccc(N=Nc2ccc(O)c3ncccc23)cc1	0%	0.13µM*	2%	20	?
O=C(O)c1cc(NN=C2CCN(Cc3ccccc3)CC2)ccc1Cl	0%	-1%	?	13	-9%
COc1ccccc1C1CC(c2ccccc2)=NN1C(=S)Nc1ccccc1 (centres undefined)	0%	12%	-4%	30	-6%
Cc1cc(N/N=C/c2cccc(Br)c2)nc2ccccc12	4%	11µM*	?	16	?
CC(C)CCNC(=S)Nc1ccccn1	0%	0.56µM*	-2%	5	4µM*
CCN(Cc1ccccc1)S(=O)(=O)c1cc(C(=O)NC(C)C2CC3CCC2C3)ccc1OC (centres undefined)	-2%	21%	6.5µM*	-21	-10%
Cc1cccc(C(=O)NC(=S)Nc2ccc(S(=O)(=O)N3CCN(C)CC3)cc2)c1	0%	13µM*	12%	-4	?
